Results: PubChem BioAssay (NCI)
The panel holds about 79,000 compounds, 15% with a hit somewhere; the sample as a whole holds those more often. Calls of active or inactive are those of the source. Cut-off read from the data, not from the text of the source: active = growth inhibition above about 70%; inactive = the rest.

Experiments:
[1] = NCI Yeast Anticancer Drug Screen. Data for the rad50 strain (AID 155);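 note: 0% = growth of vehicle-only cultures of the same strain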; conditions: S. cerevisiae rad50 strain growth inhibition, hits give high values
Outline: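 Inhibition values express reduced yeast growth in compound-treated cultures relative to vehicle-treated controls.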

[2] = NCI Yeast Anticancer Drug Screen. Data for the mec2-1 strain (AID 157); conditions: S. cerevisiae mec2-1 strain, hits give high values
Outline: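 Strain: mec2-1 (DNA repair/cell cycle alteration). Compound exposure, then growth measured; inhibition expressed relative to vehicle.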

[3] = NCI Yeast Anticancer Drug Screen. Data for the sgs1 mgt1 strain (AID 161);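 note: 0% = growth of cultures given vehicle only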; conditions: S. cerevisiae sgs1 mgt1 strain, hits give high values
Outline: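 Read-out: growth inhibition vs vehicle controls. Cells: mutant yeast strain deficient in DNA damage repair.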

[4] = NCI Yeast Anticancer Drug Screen. Data for the cln2 rad14 strain (AID 165);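 note: 0% = growth equal to vehicle treated cultures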; conditions: S. cerevisiae cln2 rad14 strain, hits give high values
Outline: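 Compounds are applied to the cln2 rad14 yeast strain, and growth is then compared with that of vehicle-treated cultures to give inhibition.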

[5] = NCI Yeast Anticancer Drug Screen. Data for the bub3 strain (AID 167); conditions: S. cerevisiae bub3 mutant strain, hits give high values
Outline: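 Steps: expose the mutant yeast strain to compound; grow alongside vehicle-treated cultures; measure growth; express inhibition against the vehicle cultures.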

[6] = NCI Yeast Anticancer Drug Screen. Data for the mlh1 rad18 strain (AID 175); conditions: S. cerevisiae mlh1 rad18 strain growth inhibition, hits give high values
Outline: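 Read-out is yeast growth inhibition, calculated against vehicle-only controls. The compound was applied to a strain engineered with DNA damage repair alterations.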

[7] = at 5.0 µM (retest, dose inferred, filed as 0.5)
[8] = at 50.0 µM (retest, dose inferred, filed as 5.0)

Measured: growth inhibition

C/C=C(/CN/C(=C\[N+](=O)[O-])c1ccccc1)c1ccccc1
active: [1]; [8] 87% | [1]; at 50.0 µM 96.5% | [2]; [8] 86% | [2]; at 50.0 µM 95% | [3]; [8] 79% | [3]; at 50.0 µM 94.3% | [4]; at 50.0 µM 75.2% | [5]; [8] 74% | [5]; at 50.0 µM 92.7% | [6]; [8] 84% | [6]; at 50.0 µM 95.5%
inactive: [1]; [7] 0% | [2]; [7] -4% | [3]; [7] 0% | [4]; [7] -1% | [4]; [8] 37% | [5]; [7] 8% | [6]; [7] -8%

O=C(CCN1CCCC1)c1ccc(Oc2ccc(F)cc2)cc1
inactive: [1]; [7] 28% | [1]; [8] 50% | [1]; at 50.0 µM 69.8% | [2]; [7] 20% | [2]; [8] 48% | [2]; at 50.0 µM 11.7% | [3]; [7] 31% | [3]; [8] 60% | [3]; at 50.0 µM 47.2% | [4]; [7] 34% | [4]; [8] 68% | [4]; at 50.0 µM 54.7% | [5]; [7] 31% | [5]; at 50.0 µM 49.4% | [6]; [7] 30% | [6]; [8] 56% | [6]; at 50.0 µM 63.4%
active: [5]; [8] 72%

CC(C)c1ccc2nc3ccc(C(=O)NCCN4CCN(c5ccccc5)CC4)cn3c(=O)c2c1
inactive: [1]; [7] 18% | [1]; at 50.0 µM 12.1% | [2]; [7] -9% | [2]; at 50.0 µM 16.6% | [3]; [7] 18% | [3]; at 50.0 µM 13.2% | [4]; [7] 3% | [4]; at 50.0 µM -7.8% | [5]; [7] 14% | [5]; at 50.0 µM -7.5% | [6]; [7] 4% | [6]; at 50.0 µM 5.15%
active: [1]; [8] 97% | [2]; [8] 98% | [3]; [8] 99% | [4]; [8] 97% | [5]; [8] 98% | [6]; [8] 97%

CC(C)(C)C(=O)CC(=O)C(F)(F)C(F)(F)C(F)(F)F.CC(C)(C)C(=O)CC(=O)C(F)(F)C(F)(F)C(F)(F)F.CC(C)(C)C(=O)CC(=O)C(F)(F)C(F)(F)C(F)(F)F.[Fe]
active: [1]; [8] 85% | [2]; [8] 88% | [3]; [8] 88% | [3]; at 50.0 µM 74.9% | [4]; [8] 91% | [6]; [8] 93% | [6]; at 50.0 µM 84.5%
inactive: [1]; [7] 21% | [1]; at 50.0 µM 38.5% | [2]; [7] 5% | [2]; at 50.0 µM 9.3% | [3]; [7] 43% | [4]; [7] 13% | [4]; at 50.0 µM 19.8% | [5]; [7] -1% | [5]; [8] 37% | [5]; at 50.0 µM -1.15% | [6]; [7] 32%

COc1ccc2c(c1)CCC1=C2C=C[P+]1(C)C
inactive: [1]; [7] -4% | [2]; [7] -5% | [3]; [7] -1% | [4]; [7] 4% | [5]; [7] -2% | [6]; [7] -2%
active: [1]; [8] 98% | [1]; at 50.0 µM 99.5% | [2]; [8] 96% | [2]; at 50.0 µM 99.7% | [3]; [8] 100% | [3]; at 50.0 µM 99.7% | [4]; [8] 71% | [4]; at 50.0 µM 94.6% | [5]; [8] 97% | [5]; at 50.0 µM 99.7% | [6]; [8] 99% | [6]; at 50.0 µM 99.5%

Cc1ccc(S(=O)(=O)Oc2ccc3oc4c(CO)ccc(NCCN(C)C)c4c(=O)c3c2)cc1
inactive: [1]; [7] 3% | [1]; [8] 5% | [1]; at 50.0 µM 16.6% | [2]; [7] 0% | [2]; [8] -32% | [2]; at 50.0 µM -17.6% | [3]; [7] 2% | [3]; [8] 16% | [4]; [7] 1% | [4]; [8] 7% | [4]; at 50.0 µM -2.35% | [5]; [7] 3% | [5]; [8] 4% | [5]; at 50.0 µM -9.25% | [6]; [7] 3% | [6]; [8] 14% | [6]; at 50.0 µM 43%
active: [3]; at 50.0 µM 97.8%

CNC(=O)N1N[C@H](c2ccccc2)[C@@H]1c1ccccc1
active: [5]; [8] 72%
inactive: [1]; [7] 25% | [1]; [8] 69% | [1]; at 50.0 µM 30.6% | [2]; [7] 15% | [2]; [8] 50% | [2]; at 50.0 µM 35% | [3]; [7] 21% | [3]; [8] 63% | [3]; at 50.0 µM 47.4% | [4]; [7] 20% | [4]; [8] 32% | [4]; at 50.0 µM 36.9% | [5]; [7] 29% | [5]; at 50.0 µM 46.9% | [6]; [7] 23% | [6]; [8] 60% | [6]; at 50.0 µM -14.1%

Cc1nc(-n2nc(-c3ccccc3)cc2-c2ccccc2)sc1C(/C=C\c1ccc([N+](=O)[O-])cc1)=N/NC(=S)NN
active: [1]; [8] 87% | [2]; [8] 86% | [3]; [8] 91% | [3]; at 50.0 µM 80.7% | [5]; [8] 88% | [6]; [8] 80%
inactive: [1]; [7] 4% | [1]; at 50.0 µM 61.3% | [2]; [7] 3% | [2]; at 50.0 µM 37.1% | [3]; [7] 11% | [4]; [7] 0% | [4]; [8] 67% | [4]; at 50.0 µM 10.8% | [5]; [7] 25% | [5]; at 50.0 µM 65.7% | [6]; [7] -2% | [6]; at 50.0 µM 64.8%

Cc1ccc(-c2c(C#N)c(-c3ccccc3)n(NS(=O)(=O)c3ccc(C)cc3)c(=O)c2C#N)cc1
active: [1]; [8] 73% | [1]; at 50.0 µM 73.5% | [2]; at 50.0 µM 79.1% | [3]; [8] 70% | [3]; at 50.0 µM 81% | [4]; at 50.0 µM 80.8% | [5]; [8] 70% | [5]; at 50.0 µM 81.7% | [6]; [8] 72% | [6]; at 50.0 µM 77.2%
inactive: [1]; [7] 26% | [2]; [7] 28% | [2]; [8] 67% | [3]; [7] 35% | [4]; [7] 52% | [4]; [8] 68% | [5]; [7] 51% | [6]; [7] 34%

CSc1ccc(/C=N/NC(N)=S)cc1
active: [1]; at 50.0 µM 91% | [2]; at 50.0 µM 76% | [3]; at 50.0 µM 81.3% | [5]; at 50.0 µM 86.5% | [6]; at 50.0 µM 84.7%
inactive: [1]; [7] -150% | [1]; [8] -19% | [2]; [7] -53% | [2]; [8] -4% | [3]; [7] -65% | [3]; [8] 12% | [4]; [7] -65% | [4]; [8] -19% | [4]; at 50.0 µM 43.7% | [5]; [7] -63% | [5]; [8] -3% | [6]; [7] -119% | [6]; [8] 1%
